Over roughly 16,000 sequences, “rpm ratio (pull-down/input)” has its median near 0.94; the highest 2% begin near 1.7. The entries come from a sample that favours the highest values as a whole.
Molecular target: T1, MBP-FoxP1dN (Mus musculus, UniProt P58462 326-579)
T1 sequence: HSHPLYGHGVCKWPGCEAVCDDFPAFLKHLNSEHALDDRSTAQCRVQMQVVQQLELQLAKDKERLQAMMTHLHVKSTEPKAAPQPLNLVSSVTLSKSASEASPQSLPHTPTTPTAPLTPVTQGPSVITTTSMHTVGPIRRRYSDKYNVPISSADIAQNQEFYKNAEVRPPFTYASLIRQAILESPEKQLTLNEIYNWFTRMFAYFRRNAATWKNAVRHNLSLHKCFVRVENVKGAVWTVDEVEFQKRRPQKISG
Test: PD-seq (MBP pull-down with sequencing); 20 mM Tris-HCl pH 7.5, 100 mM NaCl, 1.5 mM MgCl2, 0.4 uM protein, 0.1 uM dsDNA library, 30 min, room temperature, amylose pull-down; high values mean tight binding
Conditions: protein: recombinant; tags: His6-MBP; chain copies: 2; dsDNA, one strand shown
In short: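 A fragment of mouse FoxP3 or FoxP1 without its N-terminus, carrying a His6-MBP tag and produced in E. coli, was combined at 0.4 µM with a 0.1 µM degenerate double-stranded DNA library filled in with Klenow. The mixture sat for 30 min at room temperature in Tris pH 7.5 buffer containing NaCl and MgCl2. Protein–DNA complexes were captured on amylose resin, washed three times, and the DNA was freed with proteinase K, barcoded by PCR and sequenced on Illumina. Binding is expressed as reads-per-million enrichment of pull-down over input, with replicates pooled.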

| Sequence | binding signal |
| --- | --- |
| GATGATTGTTCTCCCAGCTGATGAATTTTGATTGTCGAGTAAACAAATTTTCCTAATCTTTCTGTTCAAGCGCCATCTAC | 1.67 RPM ratio (pull-down/input) |
| GATGATTGTTCTCCCAGCTGATGAATTCACCCGGTCGAGTAAACAAATTTTCCTAATCTTTCTGTTCAAGCGCCATCTAC | 0.783 RPM ratio (pull-down/input) |
| GATGATTGTTCTCCCAGCTGATGAATTTATATTCTCGAGTAAACAAATTTTCCTAATCTTTCTGTTCAAGCGCCATCTAC | 1.04 RPM ratio (pull-down/input) |
| GATGATTGTTCTCCCAGCTGATGAATTCTGCCTGTCGAGTAAACAAATTTTCCTAATCTTTCTGTTCAAGCGCCATCTAC | 0.791 RPM ratio (pull-down/input) |
| GATGATTGTTCTCCCAGCTGATGAATTATGTTGGTCGAGTAAACAAATTTTCCTAATCTTTCTGTTCAAGCGCCATCTAC | 1.87 RPM ratio (pull-down/input) |
| GATGATTGTTCTCCCAGCTGATGAATTACGATTGTCGAGTAAACAAATTTTCCTAATCTTTCTGTTCAAGCGCCATCTAC | 1.16 RPM ratio (pull-down/input) |
| GATGATTGTTCTCCCAGCTGATGAATTTAGGACGTCGAGTAAACAAATTTTCCTAATCTTTCTGTTCAAGCGCCATCTAC | 0.956 RPM ratio (pull-down/input) |
| GATGATTGTTCTCCCAGCTGATGAATTGATGTGTTCGAGTAAACAAATTTTCCTAATCTTTCTGTTCAAGCGCCATCTAC | 1.5 RPM ratio (pull-down/input) |
| GATGATTGTTCTCCCAGCTGATGAATTAACGAGTTCGAGTAAACAAATTTTCCTAATCTTTCTGTTCAAGCGCCATCTAC | 0.92 RPM ratio (pull-down/input) |
| GATGATTGTTCTCCCAGCTGATGAATTCTCACAGTCGAGTAAACAAATTTTCCTAATCTTTCTGTTCAAGCGCCATCTAC | 0.875 RPM ratio (pull-down/input) |
| GATGATTGTTCTCCCAGCTGATGAATTGTTGTCCTCGAGTAAACAAATTTTCCTAATCTTTCTGTTCAAGCGCCATCTAC | 2.28 RPM ratio (pull-down/input) |
| GATGATTGTTCTCCCAGCTGATGAATTCAGCACTTCGAGTAAACAAATTTTCCTAATCTTTCTGTTCAAGCGCCATCTAC | 0.847 RPM ratio (pull-down/input) |
| GATGATTGTTCTCCCAGCTGATGAATTCTCCTATTCGAGTAAACAAATTTTCCTAATCTTTCTGTTCAAGCGCCATCTAC | 0.943 RPM ratio (pull-down/input) |
| GATGATTGTTCTCCCAGCTGATGAATTTAGTATTTCGAGTAAACAAATTTTCCTAATCTTTCTGTTCAAGCGCCATCTAC | 1.24 RPM ratio (pull-down/input) |
| GATGATTGTTCTCCCAGCTGATGAATTTCAATAATCGAGTAAACAAATTTTCCTAATCTTTCTGTTCAAGCGCCATCTAC | 1.31 RPM ratio (pull-down/input) |
| GATGATTGTTCTCCCAGCTGATGAATTAGCAACTTCGAGTAAACAAATTTTCCTAATCTTTCTGTTCAAGCGCCATCTAC | 1.12 RPM ratio (pull-down/input) |
| GATGATTGTTCTCCCAGCTGATGAATTTGTTCTGTCGAGTAAACAAATTTTCCTAATCTTTCTGTTCAAGCGCCATCTAC | 1.07 RPM ratio (pull-down/input) |

| Sequence | binding signal |
| --- | --- |
| GATGATTGTTCTCCCAGCTGATGAATTCTTCTGATCGAGTAAACAAATTTTCCTAATCTTTCTGTTCAAGCGCCATCTAC | 0.96 RPM ratio (pull-down/input) |
| GATGATTGTTCTCCCAGCTGATGAATTCCTTTAGTCGAGTAAACAAATTTTCCTAATCTTTCTGTTCAAGCGCCATCTAC | 0.819 RPM ratio (pull-down/input) |
| GATGATTGTTCTCCCAGCTGATGAATTGTCGTCGTCGAGTAAACAAATTTTCCTAATCTTTCTGTTCAAGCGCCATCTAC | 1.05 RPM ratio (pull-down/input) |
| GATGATTGTTCTCCCAGCTGATGAATTCCTGTTATCGAGTAAACAAATTTTCCTAATCTTTCTGTTCAAGCGCCATCTAC | 1.65 RPM ratio (pull-down/input) |
| GATGATTGTTCTCCCAGCTGATGAATTTTCTAATTCGAGTAAACAAATTTTCCTAATCTTTCTGTTCAAGCGCCATCTAC | 1.05 RPM ratio (pull-down/input) |
| GATGATTGTTCTCCCAGCTGATGAATTCCTTTTATCGAGTAAACAAATTTTCCTAATCTTTCTGTTCAAGCGCCATCTAC | 0.896 RPM ratio (pull-down/input) |
| GATGATTGTTCTCCCAGCTGATGAATTTGAGTGATCGAGTAAACAAATTTTCCTAATCTTTCTGTTCAAGCGCCATCTAC | 0.906 RPM ratio (pull-down/input) |
| GATGATTGTTCTCCCAGCTGATGAATTTATTGTGTCGAGTAAACAAATTTTCCTAATCTTTCTGTTCAAGCGCCATCTAC | 1.88 RPM ratio (pull-down/input) |
| GATGATTGTTCTCCCAGCTGATGAATTACTAATATCGAGTAAACAAATTTTCCTAATCTTTCTGTTCAAGCGCCATCTAC | 1.73 RPM ratio (pull-down/input) |
| GATGATTGTTCTCCCAGCTGATGAATTTTGGCGATCGAGTAAACAAATTTTCCTAATCTTTCTGTTCAAGCGCCATCTAC | 0.955 RPM ratio (pull-down/input) |
| GATGATTGTTCTCCCAGCTGATGAATTACAACAATCGAGTAAACAAATTTTCCTAATCTTTCTGTTCAAGCGCCATCTAC | 2.1 RPM ratio (pull-down/input) |
| GATGATTGTTCTCCCAGCTGATGAATTTACCATCTCGAGTAAACAAATTTTCCTAATCTTTCTGTTCAAGCGCCATCTAC | 1.19 RPM ratio (pull-down/input) |
| GATGATTGTTCTCCCAGCTGATGAATTGTTTTTGTCGAGTAAACAAATTTTCCTAATCTTTCTGTTCAAGCGCCATCTAC | 2.31 RPM ratio (pull-down/input) |
| GATGATTGTTCTCCCAGCTGATGAATTGTTGCACTCGAGTAAACAAATTTTCCTAATCTTTCTGTTCAAGCGCCATCTAC | 1.76 RPM ratio (pull-down/input) |
| GATGATTGTTCTCCCAGCTGATGAATTGTCTTCTTCGAGTAAACAAATTTTCCTAATCTTTCTGTTCAAGCGCCATCTAC | 1.05 RPM ratio (pull-down/input) |
| GATGATTGTTCTCCCAGCTGATGAATTTTGAATTTCGAGTAAACAAATTTTCCTAATCTTTCTGTTCAAGCGCCATCTAC | 0.984 RPM ratio (pull-down/input) |
| GATGATTGTTCTCCCAGCTGATGAATTGATGTTGTCGAGTAAACAAATTTTCCTAATCTTTCTGTTCAAGCGCCATCTAC | 2.52 RPM ratio (pull-down/input) |

From PMC12820563, “FoxP3 forms a head-to-head dimer in vivo and stabilizes its multimerization on adjacent microsatellites”
